Test results taken from ChEMBL document CHEMBL3988442, “University of Dundee, Small-Polar-MMV Screening Library” (2021).
Hit rate of the full screen: of about 48,000 compounds, about 13,000 (27%) showed an effect of 50% or more. The list shows a part of the results.

tested on: Wolbachia pipientis; assay: Anti-Wolbachia Cell-Based Screen; type: functional; set-up: scale not given: in the data most compounds retested in dose-response had high values; conditions: 5 µM

Structure (SMILES)	Percent Effect [%]
CCc1nccn1C1CCCN(C(=O)c2cnn3ccc(C)nc23)C1 (stereo unspecified)	-1.055
O=C(CN1CCCS1(=O)=O)Nc1ccc(OC(F)F)cc1	5.702
CCNC(=O)NCc1cccc(N2CC=CC2)c1	-0.5505
Cc1cc(C)n(Cc2ccc(C(=O)NCCN3CCOCC3)cc2)n1	0.4084
O=C(NC1CC2(CCN(CCO)CC2)c2ccccc21)c1ccsc1.O=C(O)C(F)(F)F (stereo unspecified)	-2.437
Cc1ccc(-c2cc(C(=O)NCCC3=CCCCC3)[nH]n2)o1	9.696
Cc1cc(C)c2nc(CNC3CCCNC3=O)cc(O)c2c1 (stereo unspecified)	-9.599
CCOc1ccc(C#N)cc1NC(=O)N1CCCC(NC(=O)CC)C1 (stereo unspecified)	-6.604
COc1ccc(CC(=O)Nc2c(C)nc(N3CCOCC3)nc2C)cc1	11.03
O=C1CC2(CCCCN2C(=O)c2ccccc2)CN1CC1CC1 (stereo unspecified)	79.38
Cc1ccc(NC(C)C(=O)N(C)Cc2cccc(F)c2)cc1C(N)=O (stereo unspecified)	-12.41
O=C(Nc1cc(N2CCOCC2)ncn1)c1cnccn1	-2.836
O=C1COc2cc(S(=O)(=O)NCCC3=CCCCC3)c(Br)cc2N1	12.05
COc1ccnc(N2CCC3(CCCN(C(C)C)C3=O)C2)n1 (stereo unspecified)	10.66
O=C(NC1CC2(CCN(CCO)CC2)Oc2ccccc21)c1csnn1 (stereo unspecified)	-25.87
Cc1csc(NC(=O)C2(C)CN(C)CCO2)n1 (stereo unspecified)	103.9
CC(=O)NCC(=O)N1Cc2ccnn2CC(COCCN(C)C)C1 (stereo unspecified)	-1.622
Cc1nn(CCO)cc1CN1CCC(N2CCC(O)CC2)CC1	-2.078
COC(=O)N1CCc2ccccc2C1C(=O)NCc1ccccn1 (stereo unspecified)	-3.953
COCC(=O)N1Cc2cnc(Cc3ccc(OC)cc3)nc2C1	-9.911
CNS(=O)(=O)c1cccc(CNc2ccc(C(F)(F)F)nn2)c1	12.46
COCCN1CCN(Cc2ccc(C(C)=O)cc2)[C@H]2CS(=O)(=O)C[C@H]21	-2.157

Structure (SMILES)	Percent Effect [%]
Cc1cc(NC2CCCN(Cc3ccc(F)cc3)C2)n2nc(C)cc2n1 (stereo unspecified)	43.11
O=C(O)c1cccc(C2CCCN(S(=O)(=O)C3CC3)C2)c1 (stereo unspecified)	5.769
CC(C)N(C)Cc1cnc2n1CCN(S(=O)(=O)c1ccccc1)C2.O=C(O)C(F)(F)F	114.3
CCN(CC)C(=O)CSc1nc2c(cnn2CCO)c(=O)[nH]1	123.9
COCCN1CCC(N(Cc2noc(C3CC3)n2)C(C)=O)C1 (stereo unspecified)	0.8027
Cc1ccc2cc(CN(C)Cc3ccncn3)c(=O)[nH]c2c1	-11.97
Cc1nc(CNC(=O)CC2C(=O)NCCN2Cc2ccccc2C)n[nH]1 (stereo unspecified)	4.07
COc1ncccc1CN1CCn2c(C(=O)N3CCCC3)cnc2C1.O=C(O)C(F)(F)F.O=C(O)C(F)(F)F	-2.628
CCN(Cc1cc(Cl)ccc1OC)Cc1ncnn1CC	0.2011
CO[C@@H]1CCN(C(=O)c2cnoc2C)[C@H]1Cc1ccccc1	-17.67
CC(C)c1nc(COc2cccc3c2NC(=O)CO3)cs1	-10.7
CCC(CNC(=O)c1ccc(=O)[nH]n1)N1CCc2ccccc2C1 (stereo unspecified)	-13.41
CC(=O)c1ccc(S(=O)(=O)Nc2cnn(C3CCOCC3)c2)cc1	124.1
CC(C)C(=O)NCCNC(=O)C12CCC(=O)N1c1cc(Cl)ccc1S2 (stereo unspecified)	-7.313
CN1CC(=O)N(C2CCC2)Cc2c(NC3CCNCC3)ncnc21	107.9
O=C1CC(NS(=O)(=O)N2CCOCC2)CN1Cc1ccccc1 (stereo unspecified)	1.886
CC(C(=O)NCCOc1cccc(Cl)c1)n1cncn1 (stereo unspecified)	-0.6619
CCc1cc(CNC(=O)C2CCCN(C(=O)NCC(C)C)C2)[nH]n1 (stereo unspecified)	152.4
O=C(O)C(F)(F)F.c1cncc(N2CCOCC3(CCCN(c4nncs4)C3)C2)c1 (stereo unspecified)	-4.249
CNC(=O)[C@@H](c1ccccc1F)N1CCC[C@H]1C(=O)NC1CCOCC1.Cl	3.155
Cc1ccccc1CS(=O)(=O)Cc1nc(C2CC2)no1	-6.253
CC(C)(NCC(=O)NC(=O)NC1CC1)c1ccc2c(c1)OCO2	94.42

Structure (SMILES)	Percent Effect [%]
CCOCCN1C[C@H](c2cccc(OC)c2)[C@@H](N)C1	-6.771
CN1C(=O)C2(CCN(S(C)(=O)=O)CC2)c2cc(F)ccc21.Cl	-38.1
CN1CCC(C(=O)N2CCN(Cc3cccc(Cl)c3)CC2)CC1=O (stereo unspecified)	1.504
COc1cc(OC)c(CNC(=O)NCC(=O)N(C)C)c(OC)c1	-14.89
CC(C)C(Sc1nnnn1C1CC1)C(=O)NCc1ccccc1 (stereo unspecified)	90.27
C=C(C)CN(CC)C(=O)c1cc(C)ccc1NS(C)(=O)=O	12.91
CCS(=O)(=O)c1ccccc1C(=O)NCc1ccnc(N(C)C)c1	-0.6479
CC(=O)NCCNC(=O)NCCc1c(C)cc(C)cc1C	-0.992
O=C(O)C(F)(F)F.O=C(O)C(F)(F)F.c1ccc(CN2CCC3(CC2)CC(Oc2cccnc2)C3)nc1	-13.53
Cc1csc(NC(=O)CN2CCC(c3ccnn3CCO)CC2)n1	-8.035
O=C(c1cccnc1-n1cncn1)N1CCN(CC(F)(F)F)CC1	-6.052
Cc1cccc(OCCC(=O)NCC(C)(C)C(N)=O)c1	-9.486
COCC1CN(S(=O)(=O)c2ccc(C)cc2)Cc2c1cnn2C.O=C(O)C(F)(F)F (stereo unspecified)	14.09
CCCS(=O)(=O)c1ccc(N2CCC(Cc3ccccc3)CC2)nn1	21.52
CCOC(C)c1noc(CN2CCN(c3ccncc3)CC2)n1 (stereo unspecified)	-6.635
COc1cccc(CSCC(=O)NCc2cccnc2)c1	3.69
Cc1cc(N)nc(SC2CCN(c3ccccc3)C2=O)n1 (stereo unspecified)	-22.79
CSCc1nc(CNC(=O)c2cnn(C(C)C)c2)cs1	-8.764
CC(C)(C)c1nc(CN2CCCC(Cn3cncn3)C2)no1 (stereo unspecified)	114.7
O=C(O)Cn1nc(C2CC2)c2c(-c3ccco3)ccnc21	121.5
COc1ccc(N(Cc2ccco2)C(=O)COC(C)C)cc1F	-7.109
Cc1ccc(CN2Cc3ccccc3O[C@]3(CC[C@H](CO)CC3)C2)o1.Cl	111.4

Structure (SMILES)	Percent Effect [%]
Cc1cc(-c2cnc(NC3CC3)nc2-c2ccoc2)on1	98.24
O=C(c1cccnc1Oc1ccccc1)N1CCCn2ncnc21	8.828
O=C(Nc1cc(C(F)(F)F)c[nH]c1=O)c1ccco1	-1.817
CN(C)C[C@H]1OC[C@@H]2CN(C(=O)NCc3cccnc3)CC[C@@H]21.O=C(O)C(F)(F)F.O=C(O)C(F)(F)F	-2.462
Cc1cc(C)nc(N2CCC(c3nnc(CN(C)C)n3C3CC3)CC2)n1	-32.06
Cn1nnc2cc(C(=O)NS(=O)(=O)c3ccc(F)cc3)ccc21	-8.568
CNC(=O)[C@@H]1C[C@@H]2CCN(Cc3ccoc3)C[C@H]2O1	103.1
Cc1cccc(C(=O)Nc2cccc3c2CCCC3)n1	-12.03
CCc1nnc2n1CCN(Cc1noc(-c3cccc(C)c3)n1)C2	-12.68
COCC(NC(=O)NCc1sccc1C)c1ccco1 (stereo unspecified)	-5.912
CCc1cn[nH]c1C1CCN(C(=O)c2cccc(O)c2C)CC1	-3.715
CC(C)NC(=O)c1cc(Br)cc(S(=O)(=O)N2CCOCC2)c1F	-9.649
COc1ccc2c(c1)CN(Cc1ccco1)C(=O)CCN2CC(C)(C)O	126.9
O=C1NCCCCC1Sc1ccccc1F (stereo unspecified)	86.32
COC(=O)N1CCCN(Cn2nc(C)c(Br)c2C)CC1	92.29
CCCNC(=O)c1cc2c(s1)CCN2C(=O)c1ccccc1	88.89
CC(SCCS(C)(=O)=O)c1nc(Cc2ccccc2)no1 (stereo unspecified)	-6.547
CS(=O)(=O)N1Cc2ccnn2CC(C(=O)NCc2cccnc2)C1.O=C(O)C(F)(F)F.O=C(O)C(F)(F)F (stereo unspecified)	101.4
CCc1nn(C)c(Cl)c1CN1CCCC2(C1)CN(C)C(=O)O2 (stereo unspecified)	101.8
CC(C)(C)c1ncc(C(=O)NCCS(N)(=O)=O)s1	-2.112
c1cncc(-c2noc(CCNc3ncnc4c3CCNCC4)n2)c1	-0.2436
COCC(=O)N1CCC2(CC1)CC(c1cnn(C)c1)C(=O)N2 (stereo unspecified)	4.267

Structure (SMILES)	Percent Effect [%]
CNc1ncccc1CN1CCC1c1cc(N)nc(C)n1 (stereo unspecified)	93.93
CCOc1cc(C)ccc1NC(=O)N(C)Cc1cnn(C)c1	5.553
CCc1nnc(N2C[C@@H](CN(C)CCO)[C@@H](CO)C2)s1	-3.241
CC(=O)N1CCCN(Cc2csc(C)n2)c2ccccc21	0.8232
Cc1ccn(-c2ccc(NCc3ccnc(N4CCCCC4)c3)nn2)n1	4.336
CC(C)(C)CN1CC(O)CN(C(=O)c2cccc(C(F)(F)F)c2)CC1=O (stereo unspecified)	85.94
CN(C)c1ccc(C(=O)NCCCc2ccccn2)cn1	11.7
COc1cc2nc3n(c(=O)c2cc1OC)CCN(C(=O)C(C)(C)C)CC3	130.5
COc1ccccc1CNCCc1cccc(C(N)=O)c1	-10.3
CCCc1cc(C(=O)N(Cc2cccnc2)Cc2cccnc2)[nH]n1	-21.08
CN(Cc1cnn(C)c1)C(=O)NC1CCS(=O)(=O)C1 (stereo unspecified)	-13.78
COc1ccccc1C1(NCc2c(C)nc3c(C)cccn23)CCCC1.Cl	58.58
NC(=O)c1cc(C2CCCN(C(=O)CCc3ccncc3)C2)n[nH]1 (stereo unspecified)	120
N#Cc1cccc(N2CCC(CO)(CCc3ccccc3)CC2)n1	-13.62
CCCc1cc(=O)[nH]c2nnc(SCC(=O)NC(C)(C)C)n12	7.571
Cc1ccc(CN2CC[C@H]3C[C@H](C(=O)N4CCCO4)O[C@@H]3C2)o1.O=C(O)C(F)(F)F	-11.63
COc1ccc(C(=O)NCCCOC(C)c2ccccc2)c(OC)c1 (stereo unspecified)	92.39
O=C1CC2(CCCCN2C(=O)c2cccs2)CN1CC1CC1 (stereo unspecified)	78.16
